Test results as given in the supplement of paper PMC10849652.
Targets with a hit are over-represented here; the source holds about 8,800 in all. About 0.5% of all pairs of compound and target were hits. Values without a mark were called inactive.

Key:
Test in all cases: log2 fold change, soluble protein after heating vs DMSO (PISA); higher = thermal stabilisation; K562 lysate, 10 uM; active = over 0.2 and 3.5 SD of the protein, either way, in both replicates (recomputed)
lapatinib = compound: CS(=O)(=O)CCNCc1ccc(-c2ccc3ncnc(Nc4ccc(OCc5cccc(F)c5)c(Cl)c4)c3c2)o1 [lapatinib]
In short: (§1)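 The values are log-two fold changes in thermal stability compared with solvent controls and come from duplicates. They were obtained by TMTpro 16plex LC-MS/MS, with channel sums equalised, on the supernatant after 21,000xg for 90 min. That supernatant came from crude K562 extract at 1 mg/mL protein treated with 10 μM compound for 30 min, heated for 3 min across 48°C-58°C, pooled and brought to 0.5% NP-40 at 4°C.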

pictilisib = compound: CS(=O)(=O)N1CCN(Cc2cc3nc(-c4cccc5[nH]ncc45)nc(N4CCOCC4)c3s2)CC1 [pictilisib]
In short: as §1

crizotinib = compound: C[C@@H](Oc1cc(-c2cnn(C3CCNCC3)c2)cnc1N)c1c(Cl)ccc(F)c1Cl [crizotinib]
In short: as §1

[1] = compound: C[C@H](C1=CC=C(C=C1)C(=O)NC2=C3C=CNC3=NC=C2)N
In short: as §1

duvelisib = compound: C[C@H](Nc1ncnc2nc[nH]c12)c1cc2cccc(Cl)c2c(=O)n1-c1ccccc1 [duvelisib]
In short: as §1

gandotinib = compound: Cc1cc(Nc2cc(CN3CCOCC3)c3nc(C)c(Cc4ccc(Cl)cc4F)n3n2)n[nH]1 [gandotinib]
In short: as §1

tozasertib = compound: Cc1cc(Nc2cc(N3CCN(C)CC3)nc(Sc3ccc(NC(=O)C4CC4)cc3)n2)n[nH]1 [tozasertib]
In short: as §1

doramapimod = compound: Cc1ccc(-n2nc(C(C)(C)C)cc2NC(=O)Nc2ccc(OCCN3CCOCC3)c3ccccc23)cc1 [doramapimod]
In short: as §1

bafetinib = compound: Cc1ccc(NC(=O)c2ccc(CN3CC[C@H](N(C)C)C3)c(C(F)(F)F)c2)cc1Nc1nccc(-c2cncnc2)n1 [bafetinib]
In short: as §1

[2] = compound: Cc1cccc(CC(=O)N2CCc3c2ccc(-c2cn(C)c4ncnc(N)c24)c3F)n1
In short: as §1

nilotinib = compound: Cc1cn(-c2cc(NC(=O)c3ccc(C)c(Nc4nccc(-c5cccnc5)n4)c3)cc(C(F)(F)F)c2)cn1 [nilotinib]
In short: as §1

[3] = compound: Cc1nc(Nc2n[nH]c3c2CN(C(=O)N[C@H](CN(C)C)c2ccccc2)C3(C)C)c2sccc2n1
In short: as §1

dasatinib = compound: Cc1nc(Nc2ncc(C(=O)Nc3c(C)cccc3Cl)s2)cc(N2CCN(CCO)CC2)n1 [dasatinib]
In short: as §1

[4] = compound: Cc1ncc(-c2ccnc(Nc3ccc(S(C)(=O)=O)cc3)n2)n1C(C)C
In short: as §1

[5] = compound: Cn1cc(-c2ccc3c(c2)CCN3C(=O)Cc2cccc(C(F)(F)F)c2)c2c(N)ncnc21
In short: as §1

quisinostat = compound: Cn1cc(CNCC2CCN(c3ncc(C(=O)NO)cn3)CC2)c2ccccc21 [quisinostat]
In short: as §1

tipifarnib = compound: Cn1cncc1[C@@](N)(c1ccc(Cl)cc1)c1ccc2c(c1)c(-c1cccc(Cl)c1)cc(=O)n2C [tipifarnib]
In short: as §1

[6] = compound: NC(=O)Nc1cc(-c2cccc(F)c2)sc1C(=O)N[C@H]1CCCNC1
In short: as §1

[7] = compound: NC(=O)c1cnc(N[C@@H]2CCCC[C@@H]2N)nc1Nc1cccc(-n2nccn2)c1
In short: as §1

[8] = compound: NC1(c2ccc(-c3nc4ccn5c(=O)[nH]nc5c4cc3-c3ccccc3)cc2)CCC1
In short: as §1

Sequence of UniProt Q99943 (Q99943 whole entry, looked up): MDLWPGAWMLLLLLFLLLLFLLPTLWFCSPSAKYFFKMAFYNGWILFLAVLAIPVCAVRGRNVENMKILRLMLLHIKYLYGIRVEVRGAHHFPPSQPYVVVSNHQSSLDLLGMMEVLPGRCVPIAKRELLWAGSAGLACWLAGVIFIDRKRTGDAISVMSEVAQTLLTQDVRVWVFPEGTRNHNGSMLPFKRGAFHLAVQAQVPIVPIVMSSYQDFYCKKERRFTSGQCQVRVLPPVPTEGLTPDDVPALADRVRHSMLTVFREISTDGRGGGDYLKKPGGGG
Sequence of UniProt P00352 (P00352 whole entry, looked up): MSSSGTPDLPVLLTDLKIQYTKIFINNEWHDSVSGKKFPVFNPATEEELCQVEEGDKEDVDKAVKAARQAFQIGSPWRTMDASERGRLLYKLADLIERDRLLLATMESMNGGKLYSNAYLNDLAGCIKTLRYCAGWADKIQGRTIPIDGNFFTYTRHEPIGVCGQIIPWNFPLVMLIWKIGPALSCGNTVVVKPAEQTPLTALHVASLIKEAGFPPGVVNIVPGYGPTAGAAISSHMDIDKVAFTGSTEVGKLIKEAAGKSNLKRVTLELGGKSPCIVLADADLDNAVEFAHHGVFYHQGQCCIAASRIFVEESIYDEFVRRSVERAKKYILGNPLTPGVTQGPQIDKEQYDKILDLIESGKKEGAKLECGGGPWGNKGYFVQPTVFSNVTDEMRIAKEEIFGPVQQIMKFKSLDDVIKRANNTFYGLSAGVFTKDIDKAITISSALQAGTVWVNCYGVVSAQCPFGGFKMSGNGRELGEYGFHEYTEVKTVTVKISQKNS
Sequence of UniProt P35611 (P35611 whole entry, looked up): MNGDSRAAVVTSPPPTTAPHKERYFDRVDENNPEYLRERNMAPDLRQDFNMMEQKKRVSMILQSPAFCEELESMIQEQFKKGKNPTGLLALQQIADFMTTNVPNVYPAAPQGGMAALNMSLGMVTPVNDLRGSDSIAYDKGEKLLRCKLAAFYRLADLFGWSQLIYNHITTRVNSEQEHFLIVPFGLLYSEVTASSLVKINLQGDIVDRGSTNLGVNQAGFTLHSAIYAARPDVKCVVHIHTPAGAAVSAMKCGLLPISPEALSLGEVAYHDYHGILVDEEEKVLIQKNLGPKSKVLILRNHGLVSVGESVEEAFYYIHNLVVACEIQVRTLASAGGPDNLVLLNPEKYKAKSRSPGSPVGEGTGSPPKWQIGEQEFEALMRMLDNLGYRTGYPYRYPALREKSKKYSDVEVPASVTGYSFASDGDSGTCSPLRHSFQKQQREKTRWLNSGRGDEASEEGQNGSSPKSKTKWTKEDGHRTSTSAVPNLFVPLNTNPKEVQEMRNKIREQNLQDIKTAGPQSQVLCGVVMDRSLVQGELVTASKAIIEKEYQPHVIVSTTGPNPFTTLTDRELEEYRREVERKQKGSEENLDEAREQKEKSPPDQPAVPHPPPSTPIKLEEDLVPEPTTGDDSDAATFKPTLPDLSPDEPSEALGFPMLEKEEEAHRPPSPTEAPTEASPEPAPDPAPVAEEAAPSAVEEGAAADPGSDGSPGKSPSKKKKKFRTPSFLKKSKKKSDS
Sequence of UniProt P51825 (P51825 whole entry, looked up): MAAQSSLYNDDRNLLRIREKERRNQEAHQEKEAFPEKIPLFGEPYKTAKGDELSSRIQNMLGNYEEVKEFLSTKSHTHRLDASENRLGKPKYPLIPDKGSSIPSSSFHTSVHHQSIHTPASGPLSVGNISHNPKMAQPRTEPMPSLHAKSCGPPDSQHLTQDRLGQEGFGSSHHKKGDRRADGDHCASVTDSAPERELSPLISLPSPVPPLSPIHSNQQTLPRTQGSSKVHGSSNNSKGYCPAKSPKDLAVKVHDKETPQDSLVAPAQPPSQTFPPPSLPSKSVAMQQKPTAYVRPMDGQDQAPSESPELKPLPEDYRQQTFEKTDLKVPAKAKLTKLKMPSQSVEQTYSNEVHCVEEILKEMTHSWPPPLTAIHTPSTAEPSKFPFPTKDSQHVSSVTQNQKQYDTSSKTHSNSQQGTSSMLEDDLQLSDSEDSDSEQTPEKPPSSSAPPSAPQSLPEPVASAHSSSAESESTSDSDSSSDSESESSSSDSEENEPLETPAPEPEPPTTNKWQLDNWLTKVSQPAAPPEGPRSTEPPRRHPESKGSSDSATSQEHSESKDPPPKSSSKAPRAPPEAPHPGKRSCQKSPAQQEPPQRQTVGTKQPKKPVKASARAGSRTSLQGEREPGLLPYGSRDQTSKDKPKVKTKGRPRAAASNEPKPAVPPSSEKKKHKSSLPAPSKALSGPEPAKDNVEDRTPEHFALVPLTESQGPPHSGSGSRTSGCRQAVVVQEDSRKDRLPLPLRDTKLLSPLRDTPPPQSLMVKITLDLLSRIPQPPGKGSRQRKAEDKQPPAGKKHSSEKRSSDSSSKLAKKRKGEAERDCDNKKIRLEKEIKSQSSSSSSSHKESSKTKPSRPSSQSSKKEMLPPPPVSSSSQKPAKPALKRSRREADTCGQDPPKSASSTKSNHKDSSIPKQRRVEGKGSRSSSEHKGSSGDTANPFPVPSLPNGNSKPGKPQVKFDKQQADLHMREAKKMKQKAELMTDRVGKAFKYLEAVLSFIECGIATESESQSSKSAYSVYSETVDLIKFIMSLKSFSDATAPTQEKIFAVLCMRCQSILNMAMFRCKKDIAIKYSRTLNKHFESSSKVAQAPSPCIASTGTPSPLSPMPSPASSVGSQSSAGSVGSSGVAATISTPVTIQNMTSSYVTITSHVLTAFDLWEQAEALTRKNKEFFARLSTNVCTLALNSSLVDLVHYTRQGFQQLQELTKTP
Sequence of UniProt P27695 (P27695 whole entry, looked up): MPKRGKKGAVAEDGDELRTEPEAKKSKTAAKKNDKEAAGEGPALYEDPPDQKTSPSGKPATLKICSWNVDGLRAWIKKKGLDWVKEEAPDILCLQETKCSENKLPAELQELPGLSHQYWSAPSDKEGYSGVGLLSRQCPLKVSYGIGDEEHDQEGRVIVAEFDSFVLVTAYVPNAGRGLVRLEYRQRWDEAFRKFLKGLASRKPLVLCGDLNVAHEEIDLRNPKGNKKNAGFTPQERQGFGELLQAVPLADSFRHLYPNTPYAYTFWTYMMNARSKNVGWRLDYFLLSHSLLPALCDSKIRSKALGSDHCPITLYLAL
Sequence of UniProt Q12904 (Q12904 whole entry, looked up): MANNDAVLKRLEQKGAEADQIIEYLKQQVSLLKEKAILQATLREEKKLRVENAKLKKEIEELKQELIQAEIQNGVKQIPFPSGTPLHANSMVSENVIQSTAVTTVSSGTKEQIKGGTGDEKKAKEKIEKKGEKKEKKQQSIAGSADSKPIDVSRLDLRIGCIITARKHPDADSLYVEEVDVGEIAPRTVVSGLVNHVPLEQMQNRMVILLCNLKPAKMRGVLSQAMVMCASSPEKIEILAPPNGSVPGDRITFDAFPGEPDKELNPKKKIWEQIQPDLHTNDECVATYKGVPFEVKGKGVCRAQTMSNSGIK
Sequence of UniProt Q15067 (Q15067 whole entry, looked up): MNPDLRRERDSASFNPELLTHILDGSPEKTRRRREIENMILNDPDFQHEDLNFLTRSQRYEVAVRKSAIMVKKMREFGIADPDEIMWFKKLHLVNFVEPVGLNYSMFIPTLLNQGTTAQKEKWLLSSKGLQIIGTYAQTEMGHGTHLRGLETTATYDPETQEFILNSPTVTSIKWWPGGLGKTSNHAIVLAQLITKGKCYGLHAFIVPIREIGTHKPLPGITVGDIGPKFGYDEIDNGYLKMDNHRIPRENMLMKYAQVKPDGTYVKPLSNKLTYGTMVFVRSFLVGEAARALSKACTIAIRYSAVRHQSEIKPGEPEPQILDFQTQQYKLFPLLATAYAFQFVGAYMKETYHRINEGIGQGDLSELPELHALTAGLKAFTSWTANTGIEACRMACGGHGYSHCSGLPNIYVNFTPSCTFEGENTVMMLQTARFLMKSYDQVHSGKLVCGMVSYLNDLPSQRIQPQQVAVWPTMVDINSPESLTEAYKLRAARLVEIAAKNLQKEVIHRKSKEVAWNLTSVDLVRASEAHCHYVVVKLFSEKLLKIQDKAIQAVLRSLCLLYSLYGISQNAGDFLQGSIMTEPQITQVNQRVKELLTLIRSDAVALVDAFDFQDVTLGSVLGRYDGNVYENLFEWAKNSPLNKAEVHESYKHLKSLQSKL
Sequence of UniProt Q92974 (Q92974 whole entry, looked up): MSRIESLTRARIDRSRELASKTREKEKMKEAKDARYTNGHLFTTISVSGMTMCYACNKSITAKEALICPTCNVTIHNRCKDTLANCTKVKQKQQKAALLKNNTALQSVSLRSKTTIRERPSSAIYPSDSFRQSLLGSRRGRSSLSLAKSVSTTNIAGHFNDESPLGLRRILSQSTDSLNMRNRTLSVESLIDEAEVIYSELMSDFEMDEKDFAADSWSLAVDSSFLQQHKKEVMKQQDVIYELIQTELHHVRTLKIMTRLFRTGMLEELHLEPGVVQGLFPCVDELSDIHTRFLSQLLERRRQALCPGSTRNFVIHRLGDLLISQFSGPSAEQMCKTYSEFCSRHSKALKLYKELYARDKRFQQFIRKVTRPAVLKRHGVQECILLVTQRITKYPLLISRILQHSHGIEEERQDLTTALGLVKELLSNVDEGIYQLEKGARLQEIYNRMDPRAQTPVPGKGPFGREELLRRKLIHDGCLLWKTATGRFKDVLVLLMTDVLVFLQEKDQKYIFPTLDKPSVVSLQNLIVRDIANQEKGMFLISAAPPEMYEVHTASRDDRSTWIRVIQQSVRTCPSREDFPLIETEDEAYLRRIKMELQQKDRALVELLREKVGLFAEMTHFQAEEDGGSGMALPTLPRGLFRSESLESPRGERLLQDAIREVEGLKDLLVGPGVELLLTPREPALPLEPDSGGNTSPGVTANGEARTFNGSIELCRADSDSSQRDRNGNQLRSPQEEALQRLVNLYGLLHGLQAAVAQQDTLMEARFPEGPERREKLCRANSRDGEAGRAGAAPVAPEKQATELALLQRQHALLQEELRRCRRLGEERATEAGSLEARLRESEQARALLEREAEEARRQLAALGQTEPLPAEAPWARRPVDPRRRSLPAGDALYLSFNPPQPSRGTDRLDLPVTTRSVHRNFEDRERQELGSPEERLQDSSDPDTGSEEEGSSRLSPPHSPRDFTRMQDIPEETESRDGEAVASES

Target | log2 fold change (lapatinib) | log2 fold change (pictilisib) | log2 fold change (crizotinib) | log2 fold change [1] | log2 fold change (duvelisib) | log2 fold change (gandotinib) | log2 fold change (tozasertib) | log2 fold change (doramapimod) | log2 fold change (bafetinib) | log2 fold change [2] | log2 fold change (nilotinib) | log2 fold change [3] | log2 fold change (dasatinib) | log2 fold change [4] | log2 fold change [5] | log2 fold change (quisinostat) | log2 fold change (tipifarnib) | log2 fold change [6] | log2 fold change [7] | log2 fold change [8]
AIMP1 isoform 2 (UniProt Q12904) | -0.019 | -0.004 | -0.05 | 0.023 | 0.007 | -0.085 | -0.008 | -0.015 | -0.041 | -0.012 | -0.013 | -0.016 | -0.076 | 0.019 | 0.023 | 0.01 | 0.013 | 0.044 | -0.011 | 0.001
ACBD6 (UniProt Q9BR61) | -0.002 | 0.01 | -0.04 | -0.036 | 0.063 | -0.01 | -0.051 | -0.024 | -0.047 | 0.006 | -0.032 | 0.007 | 0.04 | 0.012 | 0.013 | -0.017 | 0.013 | -0.014 | 0.06 | -0.04
ADD1 isoform 3 (UniProt P35611) | -0.017 | 0.003 | 0.014 | -0.011 | 0.014 | -0.001 | -0.002 | 0.002 | 0.002 | -0.019 | 0.027 | -0.005 | 0.007 | -0.017 | -0.012 | -0.016 | 0.019 | 0.007 | -0.015 | 0.011
ALG8 (UniProt Q9BVK2) | -0.043 | -0.043 | 0.017 | -0.211 | -0.013 | 0 | 0.116 | -0.06 | -0.08 | 0.087 | -0.007 | -0.008 | -0.051 | -0.077 | 0.02 | 0.019 | -0.165 | 0.043 | -0.025 | -0.006
ACOX1 isoform 2 (UniProt Q15067) | -0.003 | -0.003 | -0.004 | -0.112 | -0.012 | 0.167 | 0.043 | 0.024 | -0.01 | 0.054 | 0.104 | 0.005 | 0.065 | -0.011 | 0.019 | 0 | -0.042 | -0.018 | -0.039 | 0
ACYP1 (UniProt P07311) | -0.001 | -0.044 | 0.024 | 0.236 (active) | 0.005 | -0.051 | 0.016 | 0.009 | 0.005 | -0.091 | -0.014 | 0.019 | 0.022 | -0.028 | 0.014 | 0.024 | 0.019 | -0.029 | -0.013 | 0.039
AKAP8L (UniProt Q9ULX6) | 0.017 | -0.018 | 0.053 | -0.05 | 0.038 | 0.033 | 0 | -0.153 | 0.016 | 0.011 | -0.267 (active) | 0.022 | -0.062 | 0.016 | 0.037 | -0.024 | -0.011 | 0.055 | 0.002 | 0.028
ABHD12 isoform 2 (UniProt Q8N2K0) | -0.006 | -0.069 | -0.04 | 0.078 | -0.057 | -0.095 | 0.06 | 0.04 | 0.062 | -0.063 | 0.005 | -0.004 | 0.028 | 0.058 | -0.068 | 0.044 | -0.077 | -0.025 | -0.02 | 0.019
ARHGEF2 (UniProt Q92974) | 0.014 | 0.005 | -0.016 | 0.006 | -0.017 | 0.025 | 0.018 | 0.089 | -0.045 | 0.04 | 0.014 | -0.01 | -0.01 | -0.025 | 0.013 | -0.048 | -0.04 | 0.006 | -0.008 | 0.013
AFF1 isoform 2 (UniProt P51825) | -0.055 | -0.063 | 0.005 | -0.396 (active) | 0.067 | 0.341 | 0.066 | 0.064 | -0.04 | 0.696 (active) | -0.069 | 0.022 | 0.059 | 0.069 | -0.043 | -0.01 | 0.028 | -0.005 | 0.194 | 0.008
AKR1B1 (UniProt P15121) | -0.009 | 0.006 | 0.065 | -0.102 | -0.006 | 0.037 | -0.014 | -0.022 | 0.011 | 0.006 | 0.031 | -0.022 | 0.086 | 0.028 | -0.136 | 0.016 | -0.036 | 0.03 | -0.009 | 0.038
APEX1 (UniProt P27695) | 0.022 | 0.039 | -0.01 | 0.352 (active) | -0.025 | -0.042 | -0.029 | -0.045 | 0.106 | -0.067 | 0.045 | -0.037 | 0.002 | -0.027 | 0.018 | 0.016 | 0.001 | 0.021 | -0.011 | -0.008
AARS2 (UniProt Q5JTZ9) | 0.007 | 0.01 | -0.046 | 0.072 | 0.012 | -0.121 | 0.039 | 0.034 | -0.041 | 0.019 | -0.046 | 0.021 | -0.018 | -0.013 | 0.062 | -0.046 | 0.023 | 0.053 | 0.016 | -0.05
AIF1L (UniProt Q9BQI0) | 0.047 | 0.046 | 0.039 | 0.069 | -0.075 | -0.171 | -0.105 | -0.037 | -0.122 | 0.101 | -0.263 | -0.176 | 0.118 | 0.142 | -0.058 | -0.075 | 0.123 | -0.112 | -0.012 | 0.016
AGPAT1 (UniProt Q99943) | -0.122 | 0.009 | -0.029 | -0.019 | 0.009 | -0.034 | 0.041 | 0.028 | -0.057 | 0.091 | -0.021 | -0.004 | -0.069 | 0.055 | -0.062 | 0.043 | -0.058 | -0.028 | 0.028 | -0.003
ALDH1A1 (UniProt P00352) | 0.002 | -0.068 | 0.004 | 0.05 | -0.023 | -0.111 | -0.006 | -0.015 | 0.061 | -0.164 | 0.036 | -0.019 | 0.306 (active) | -0.012 | -0.04 | 0.015 | 0.019 | 0.014 | -0.011 | 0.034
